# Screening data deposited in PubChem BioAssay by National Center for Advancing Translational Sciences (NCATS).
# In the library only some 7.4% were active in any assay of this set; here they are far more common.
# ELG1 genotox = qHTS screen for small molecules that induce genotoxicity in human embryonic kidney (HEK293T) cells expressing luciferase-tagged ELG1 | HEK293T ELG1-luciferase reporter, luminescence, 16 h | Potency, µM (titrated, usually from 46 µM), for inactives: at the highest dose activity change, positive = activation, usual class: activators | 330,000 compounds, 1.3% hits | AID 504466, 2011; also: % of control where 0% means no effect; nearly all actives have a fitted effect of over 60% in size
#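 Genotoxic stress is detected as increased luminescence from luciferase-tagged ELG1 in HEK293T cells, measured with ONE-Glo after a 16 hr treatment at 37 °C.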
# FLuc counter = qHTS profiling assay for firefly luciferase inhibitor/activator using purifed enzyme and Km concentrations of substrates (counterscreen for miR-21 project); Potency, µM (highest dose often 57.5 µM), for inactives: at the highest dose activity change, negative = inhibition, most hits filed as inhibitors; purified FLuc, Km substrates, luminescence inhibition; Luciferin 4-monooxygenase (Photinus pyralis), P08659; AID 588342, 2011; 360,000 compounds, 6.9% hits;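 also: plate controls were vehicle for no effect and reference inhibitor for full effect; nearly all actives have a fitted effect of over 55% in size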
# Target sequence (P08659 whole entry, looked up): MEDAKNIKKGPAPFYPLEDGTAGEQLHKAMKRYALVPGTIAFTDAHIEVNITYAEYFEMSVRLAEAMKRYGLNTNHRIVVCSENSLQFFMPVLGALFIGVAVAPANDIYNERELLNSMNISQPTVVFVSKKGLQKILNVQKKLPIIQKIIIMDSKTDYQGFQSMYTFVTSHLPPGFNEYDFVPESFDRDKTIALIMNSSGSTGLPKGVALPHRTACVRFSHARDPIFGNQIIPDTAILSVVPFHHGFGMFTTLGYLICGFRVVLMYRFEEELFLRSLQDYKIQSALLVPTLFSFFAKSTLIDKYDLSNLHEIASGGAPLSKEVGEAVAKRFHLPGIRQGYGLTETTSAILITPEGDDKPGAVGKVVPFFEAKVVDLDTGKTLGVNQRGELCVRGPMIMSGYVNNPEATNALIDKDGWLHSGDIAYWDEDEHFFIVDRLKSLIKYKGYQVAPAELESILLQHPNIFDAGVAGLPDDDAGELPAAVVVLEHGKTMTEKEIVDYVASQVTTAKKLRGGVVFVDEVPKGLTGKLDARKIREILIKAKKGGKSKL
#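 Purified P. pyralis luciferase, 10 nM final, with Km-level 10 uM D-luciferin and 10 uM ATP in 50 mM Tris acetate pH 7.5, 10 mM Mg acetate, 0.01% Tween-20, 0.05% BSA; 6-point qHTS titration about 60 µM downward; luminescence read.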
# Rab9 prom act = qHTS Assay for Rab9 Promoter Activators | Huh7 Rab9 promoter-luciferase reporter, luminescence, 24 h | Potency, µM (top dose mostly 9.22 µM), for inactives: top-dose activation, negative = inhibition, hits mostly activators | 320,000 compounds, 2.8% hits; also: % of control where 0% means no effect; nearly all actives have a fitted effect of over 60% in size
#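 Cells were plated at 1500 per well in reduced-serum medium with 10% FBS and left 2 h. Compound in DMSO was then added for 24 h at 37 °C. Reporter signal was read by luminescence after 10 min with luciferase detection reagent.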
# SMN2 splice up = qHTS Assay for Enhancers of SMN2 Splice Variant Expression; HEK293 SMN2-luciferase splicing reporter, luminescence, 30-36 h; Potency, µM (titrated, usually from 46.1 µM), without a hit: top-dose activity change, positive = activation, most hits filed as activators; 210,000 compounds, 2.8% hits; AID 1458, 2008; also: % of control where 0% means no effect; nearly all actives have a fitted effect of over 55% in size
#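 qHTS luciferase splicing reporter: luminescence rises when SMN2 exon 7 is included in transfected HEK293 cells. Compound exposure lasted 30-36 h at 37C, with 4.5 mM final sodium butyrate as control, followed by a ONE-Glo read.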
# NPC1 promoter act = qHTS Assay for NPC1 Promoter Activators; Huh7 NPC1 promoter luciferase reporter, 24 h; Potency, µM (highest dose often 9.22 µM), inactives show top-dose activation, hits mostly activators; 320,000 compounds, 2.4% hits; AID 485313, 2010; also: % of control where 0% means no effect; nearly all actives have a fitted effect of over 60% in size
#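 Huh7 cells stably carrying NPC1 promoter–luciferase, plated in Opti-MEM with 10% FBS for 2 h, were exposed to compound in DMSO for 24 h at 37 °C; luciferase reagent was added for 10 min and luminescence read.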
# * marks the source's active call; other numbers are inactive results; ? = inconclusive; · = not tested or not shown; [ ] = dose if it differs, or a comment. Calls follow the shape of the dose curve; as a rule, active = well fitted curve in the direction sought with a large enough effect; inconclusive = small, poorly fitted or top-dose-only effect, or another doubt; inactive = no such curve, though single readings can be large; an effect the other way counts as inactive or inconclusive. Potency is read from the fitted curve at half-maximal effect.
SMILES,ELG1 genotox,FLuc counter,Rab9 prom act,SMN2 splice up,NPC1 promoter act
O=C(O)CCN1C(=O)/C(=C\c2cccc(Oc3ccccc3)c2)SC1=S,1%,24µM*,-7%,·,-6%
CCOC(=S)SCc1cn2ccc(C)cc2n1,0%,24µM*,0%,-31%,-4%
COc1ccc(-c2csc(/N=C/N(C)C)n2)cc1OC,?,?,27%,28%,24%
CCCc1nc2ccccc2n2c(-c3ccc(C)cc3)c3c(=O)n(C)c(=O)n(C)c3c12,·,-19%,·,-1%,·
O=C1/C(=C/C=C/c2ccco2)SC(=S)N1NS(=O)(=O)c1ccccc1,-3%,?,-1%,·,0%
COc1ccc(CCNC(=O)COC(=O)c2ccc(N3CCCC3=O)cc2)cc1,1%,-2%,-6%,20%,-2%
O=C(CSc1nnnn1C1CCCC1)c1ccc2c(c1)OCCO2,15%,0.76µM*,0.63µM*,21%,1.1µM*
CCN(CC)S(=O)(=O)c1cccc(N=Nc2c(O)c3ccccc3oc2=O)c1,-2%,27µM*,16%,·,28%
Nc1nc(SCC(=O)Nc2cccc(S(=O)(=O)N3CCCCCC3)c2)n[nH]1,-1%,17µM*,-1%,-10%,2%
Cc1[nH]c(-c2ccc3c(c2)OCO3)nc1C(=O)O,-10%,?,-3%,12%,0%
O=C(CCSc1ccccc1)N1CCOCC1,8.2µM*,19µM*,2.8µM*,13µM*,2.8µM*
COc1cccc(CNC(=O)c2cccc(NC(=O)c3nsc4ccccc34)c2)c1,·,6.7µM*,·,·,·
CSc1ccc(-c2nc3cccc(C)n3c2Nc2ccc(Cl)cc2)cc1,·,2%,·,-30%,·
Cc1cc(NC(=O)COC(=O)[C@H](Cc2c[nH]c3ccccc23)NC(=O)c2ccc(F)cc2)no1,-2%,17µM*,7%,-1%,-2%
CN(C)c1ccc(-c2nnn(CC(=O)Nc3ccccc3N3CCOCC3)n2)cc1,-2%,27µM*,9%,-12%,30%
O=C(O)c1ccc(N=NN2CCCCC2)cc1,?,11µM*,1.3µM*,26%,?
Cc1ccc2c(c1)sc(=NC(=O)c1cccs1)n2C,0.52µM*,0.15µM*,3.5µM*,16%,3.5µM*
COc1ccccc1-c1cnn2c(NCCc3ccccc3)cc(C)nc12,10%,11µM*,19%,·,15%
CCN1CCN(c2cc(C)c3cc(NC(=O)c4ccc(C)c(C)c4)ccc3n2)CC1,10%,21µM*,7%[1.84 µM],·,21%
COc1cccc2c1nc(C)c1cc(C)oc12,?,21µM*,27%,?,20%
CC1=NN(c2ccccc2)C(=O)/C1=C/N(C)C,0%,-17%,-1%,·,-3%
Cc1c(-c2cc(C(=O)O)c3ccccc3n2)cnn1C,-4%,-19%,-1%,13%,-4%
CC(=O)c1cccc(NS(=O)(=O)c2ccc(NC(=O)N3CCCCC3)cc2)c1,0%,0%,-24%,·,-26%
O=C(Cc1ccc(F)cc1)Nc1nccs1,-11%,-1%,4%,·,-1%
COc1ccc(OCc2cc(C(=O)N(C)CCC3CCOCC3)no2)c(Cl)c1,?,17µM*,?,·,?
SMILES,ELG1 genotox,FLuc counter,Rab9 prom act,SMN2 splice up,NPC1 promoter act
c1ccc(-c2ccc(OCCCn3cncn3)cc2)cc1,?,17µM*,22%,-7%,26%
CC(C)N=C1NN=C(c2ccc(F)cc2)CS1,1%,9.5µM*,0.5µM*,14µM*,0.56µM*
COC(=O)c1ccc(C(=O)OC)c(NC(=O)Nc2ccc3c(c2)OCO3)c1,15µM*,21µM*,?,?,?
O=C(/C=C\c1ccco1)NC(=S)Nc1ccccc1O,7%,?,3.2µM*,·,?
N/C(=N\OC(=O)c1cccc(Cl)c1)c1ccncc1,?,19µM*,23%,·,17%
CC(C)NC(=O)N(C)C[C@H]1Oc2ccc(NC(=O)C3CC3)cc2C(=O)N([C@H](C)CO)C[C@@H]1C,-1%,·,·,·,·
CCN(CC(=O)Nc1c(F)cccc1F)C(=O)c1cccc(S(=O)(=O)N(C)c2ccccc2)c1,-9%,14%,-3%,·,0%
C[C@H]1CCC(=O)N([C@H](CSc2ccc(Br)cc2)Cc2ccccc2)CC1,-4%,2%,-1%,·,2%
CCOc1ccc(NC(=O)Cc2ccc(-n3c(C)nc4cccnc43)cc2)cc1,·,0%,·,·,·
Cc1ccc(-c2nc3ccccn3c2Nc2ccccc2C)s1,·,-20%,·,26%,·
COc1ccc(-n2nc(C(=O)NCC(=O)N3CCN(c4ccccc4F)CC3)c3ccccc3c2=O)cc1OC,6%,0.95µM*,28%,·,?
COc1ccccc1-c1nn2c(-c3ccccc3Cl)nnc2s1,1%,-2%,3%,-8%,1%
COc1nc(-c2ccccc2)ccc1-c1noc(-c2ccccc2F)n1,?,5.4µM*,?,29%,?
CCSc1nnc(NC(=O)Cc2ccc(OC)cc2)s1,0%,0%,10%,-6%,1%
COc1ccccc1N(C)S(=O)(=O)c1ccc(Cl)c(C(=O)NNC(=O)c2ccccc2O)c1,-7%,17µM*,-2%,·,11%
N#C/C(=N\Nc1ccc([N+](=O)[O-])cc1)C(N)=S,-15%,17µM*,20%,·,24%
O=C(Nc1ccc(F)cc1)C1CCN(C(=O)c2ccc(F)cc2)CC1,2%,·,2%,·,-1%
C/C(=N\NC(=O)c1n[nH]c2c1CCC2)c1cccs1,?,0.6µM*,?,·,?
Cc1ccc(Nc2nc(-c3cccnc3)nc3ccccc23)cc1,-12%,-4%,-12%,·,-20%
CCCCOc1ccc(C(=O)NCC(=O)N2CC=C(c3ccccc3)CC2)cc1,1%,0%,2%,·,-3%
CCn1nc(NS(=O)(=O)c2ccccc2[N+](=O)[O-])c2cc3ccc(C)cc3nc21,5%,?,-3%,·,-2%
CN1C(=C2C(=O)OC(C)(C)OC2=O)Sc2ccccc21,?,15µM*,2.5µM*,13%,3.5µM*
